Inconclusive results are not listed. Where a call stands in place of a potency, no number is given. A number with no mark means an inactive call. The source made the active and inactive calls. Calls follow the shape of the dose curve; as a rule, active = well fitted curve in the direction sought with a large enough effect in the repeat runs; inconclusive = weak or mixed curves; inactive = no such curve, though single readings can be large; an effect the other way counts as inactive or inconclusive.
Tests used:
[1] = qHTS RealTime-Glo MT Cell Viability Assay in HEK293 cells - 16 hour (AID 1224872); settings: RealTime-Glo luminescence; series mostly up to 76.8 µM; also: nearly all actives have a fitted effect of over 50% in size; also: potency is read from the fitted curve at half-maximal effect; as to activity change, negative = cytotoxicity: top concentration of the series differs between compounds
Method in brief: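 Viability tracked continuously by luminescence as live cells reduce a prosubstrate for NanoLuc; HEK293 cells preincubated 5 h, compound-treated at 37 C, and read at 0, 8, 16, 24, 32 and 40 h.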

[2] = qHTS RealTime-Glo MT Cell Viability Assay in HepG2 cells - 8 hour (AID 1224873); settings: RealTime-Glo luminescence; series mostly up to 76.8 µM; also: nearly all actives have a fitted effect of over 55% in size; also: potency is read from the fitted curve at half-maximal effect
Method in brief: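 HepG2 cells (600/well) mixed with RealTime-Glo MT reagent, settled 5 h at 37 C/5% CO2 before compound addition. Nonlytic NanoLuc luminescence from viable-cell prosubstrate reduction read repeatedly during 40 h treatment at 37 C.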

[3] = qHTS RealTime-Glo MT Cell Viability Assay in HEK293 cells - 40 hour (AID 1224874); settings: RealTime-Glo luminescence; max response: active compounds read low; also: nearly all actives have a fitted effect of over 50% in size; also: potency is read from the fitted curve at half-maximal effect
Method in brief: (§1)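 Measured as luminescence from the same continuously cultured HEK293 wells at successive time points (0, 8, 16, 24, 32, 40 h) after compound addition. Reagent present from seeding; dosing at 5 h; incubation 37 C.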

[4] = A CellTox Green Cytotoxicity Assay to monitor cytotoxicity in HEK293 cells - 24 hour (AID 1224875); settings: CellTox Green fluorescence; series mostly up to 76.8 µM; also: nearly all actives have a fitted effect of over 45% in size; also: potency is read from the fitted curve at half-maximal effect
Method in brief: (§2)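 Homogeneous no-lysis format: HEK293 cell suspension mixed with CellTox Green reagent, seeded, incubated 5 h at 37 C/5% CO2, then dosed by pintool with compound in DMSO.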

[5] = A CellTox Green Cytotoxicity Assay to monitor cytotoxicity in HepG2 cells - 16 hour (AID 1224876); settings: CellTox Green fluorescence; series mostly up to 76.8 µM; also: nearly all actives have a fitted effect of over 45% in size; also: potency is read from the fitted curve at half-maximal effect
Method in brief: (§3)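 Fluorescent DNA-binding dye, 600 HepG2 cells/well, 5 h preincubation then compound in DMSO; same plates read at 0–40 h, 37 C.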

[6] = qHTS RealTime-Glo MT Cell Viability Assay in HepG2 cells - 32 hour (AID 1224877); settings: RealTime-Glo luminescence; series mostly up to 76.8 µM; also: nearly all actives have a fitted effect of over 55% in size; also: potency is read from the fitted curve at half-maximal effect
Method in brief: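 Viability was tracked continuously by NanoLuc luminescence from prosubstrate reduced by living HepG2 cells, at successive time points over 40 h of compound exposure. Cells with reagent were preincubated 5 h at 37 °C before compound addition.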

[7] = A CellTox Green Cytotoxicity Assay to monitor cytotoxicity in HepG2 cells - 24 hour (AID 1224878); settings: CellTox Green fluorescence; series mostly up to 76.8 µM; also: nearly all actives have a fitted effect of over 45% in size; also: potency is read from the fitted curve at half-maximal effect
Method in brief: as §3

[8] = A CellTox Green Cytotoxicity Assay to monitor cytotoxicity in HepG2 cells - 40 hour (AID 1224879); settings: CellTox Green fluorescence; series mostly up to 76.8 µM; also: nearly all actives have a fitted effect of over 40% in size; also: potency is read from the fitted curve at half-maximal effect
Method in brief: as §3

[9] = A CellTox Green Cytotoxicity Assay to monitor cytotoxicity in HEK293 cells - 32 hour (AID 1224881); settings: CellTox Green fluorescence; series mostly up to 76.8 µM; also: nearly all actives have a fitted effect of over 40% in size; also: potency is read from the fitted curve at half-maximal effect
Method in brief: as §2

[10] = qHTS RealTime-Glo MT Cell Viability Assay in HEK293 cells - 0 hour (AID 1224880); settings: RealTime-Glo luminescence; series mostly up to 76.8 µM; also: top concentration of the series differs between compounds; nearly all actives have a fitted effect of over 45% in size
Method in brief: as §1

For CC(C(=O)O)c1ccc2c(c1)[nH]c1ccc(Cl)cc12 (stereo unspecified), the Potency [1] was “inactive”, the Potency [2] was “inactive” and the max response [3] was 1.73%. For the same compound, the Potency [4] was “inactive”, the Potency [5] was “inactive” and the Potency [6] was “inactive”. For the same compound, the Potency [7] was “inactive”, the Potency [8] was “inactive” and the Potency [9] was “inactive”.
In the case of CCO[Si](OCC)(OCC)OCC, the Potency [1] is reported as “inactive”, the Potency [2] is reported as “inactive” and the max response [3] is reported as 3.28%. The Potency [4] was “inactive”, the Potency [5] was “inactive” and the Potency [6] was “inactive”. For the same compound, the Potency [7] was “inactive”, the Potency [8] was “inactive” and the Potency [10] was “inactive”. For the same compound, the Potency [9] was “inactive”.
With Cc1ccc(C(C)C)cc2c(C)ccc1-2 the Potency [1] was “inactive”, the Potency [2] was “inactive” and the max response [3] was -5.67%. The Potency [4] was “inactive”, the Potency [5] was “inactive” and the Potency [6] was “inactive”. For the same compound, the Potency [7] was “inactive”, the Potency [8] was “inactive” and the Potency [10] was “inactive”. The Potency [9] was “inactive”.
In the case of CCCCC(CC)CN1CN(CC(CC)CCCC)CC(C)(N)C1 (stereo unspecified), the Potency [1] is reported as 9.52 µM (active), the Potency [2] is reported as 19 µM (active) and the Potency [3] is reported as 9.52 µM (active). The Potency [4] was 10.7 µM (active), the Potency [5] was 19 µM (active) and the Potency [6] was 16.9 µM (active). The Potency [7] was 19 µM (active), the Potency [8] was 19 µM (active) and the Potency [9] was 10.7 µM (active).
In the case of C=Cc1ccccc1C=C, the Potency [1] is reported as “inactive”, the Potency [2] is reported as “inactive” and the max response [3] is reported as 16.3%. The Potency [4] was “inactive”, the Potency [5] was “inactive” and the Potency [6] was “inactive”. The Potency [7] was “inactive”, the Potency [10] was “inactive” and the Potency [9] was “inactive”.
For Cc1c(F)c(N2CCNC(C)C2)cc2c1c(=O)c(C(=O)O)cn2C1CC1 (stereo unspecified), the Potency [1] was “inactive”, the Potency [2] was “inactive” and the max response [3] was 11.8%. For the same compound, the Potency [4] was “inactive”, the Potency [5] was “inactive” and the Potency [6] was “inactive”. The Potency [7] was “inactive”, the Potency [8] was “inactive” and the Potency [10] was “inactive”. For the same compound, the Potency [9] was “inactive”.
In the case of COC(=O)c1ccccc1OC, the Potency [1] is reported as “inactive”, the Potency [2] is reported as “inactive” and the max response [3] is reported as 2.19%. The Potency [4] was “inactive”, the Potency [5] was “inactive” and the Potency [6] was “inactive”. For the same compound, the Potency [7] was “inactive”, the Potency [8] was “inactive” and the Potency [10] was “inactive”. The Potency [9] was “inactive”.
In the case of CCN(CC)C(=O)c1cc(S(=O)(=O)Cc2ccccc2)c(N2CCC(c3ccccc3)CC2)cc1N(CC)CCN(C)C, the Potency [1] is reported as 15.3 µM (active), the Potency [2] is reported as 17.2 µM (active) and the Potency [3] is reported as 7.67 µM (active). The Potency [4] was 19.3 µM (active), the Potency [5] was 17.2 µM (active) and the Potency [6] was 17.2 µM (active). The Potency [7] was 17.2 µM (active), the Potency [8] was 13.6 µM (active) and the Potency [10] was “inactive”. For the same compound, the Potency [9] was 19.3 µM (active).
In the case of C=CCCC(=O)/C=C/C1C(C)=CCCC1(C)C (stereo unspecified), the Potency [1] is reported as “inactive”, the Potency [2] is reported as “inactive” and the max response [3] is reported as -12.7%. The Potency [4] was 34.7 µM (active), the Potency [5] was “inactive” and the Potency [6] was “inactive”. For the same compound, the Potency [7] was “inactive”, the Potency [8] was “inactive” and the Potency [10] was “inactive”. The Potency [9] was 24.5 µM (active).
For c1cnccn1, the Potency [1] was “inactive”, the Potency [2] was “inactive” and the max response [3] was 2.57%. For the same compound, the Potency [4] was “inactive”, the Potency [5] was “inactive” and the Potency [6] was “inactive”. For the same compound, the Potency [7] was “inactive”, the Potency [8] was “inactive” and the Potency [10] was “inactive”. The Potency [9] was “inactive”.
In the case of CN(C)C(=O)COC(=O)Cc1ccc(OC(=O)c2ccc(N=C(N)N)cc2)cc1, the Potency [1] is reported as “inactive”, the Potency [2] is reported as “inactive” and the max response [3] is reported as 5.33%. The Potency [4] was “inactive”, the Potency [5] was “inactive” and the Potency [6] was “inactive”. For the same compound, the Potency [7] was “inactive”, the Potency [8] was “inactive” and the Potency [10] was “inactive”. For the same compound, the Potency [9] was “inactive”.
In the case of O=[N+]([O-])c1cccc(C(F)(F)F)c1, the Potency [1] is reported as “inactive”, the Potency [2] is reported as “inactive” and the max response [3] is reported as 7.87%. For the same compound, the Potency [4] was “inactive”, the Potency [5] was “inactive” and the Potency [6] was “inactive”. For the same compound, the Potency [7] was “inactive”, the Potency [8] was “inactive” and the Potency [10] was “inactive”. For the same compound, the Potency [9] was “inactive”.
For CN1CCC[C@@H]1CCO[C@](C)(c1ccccc1)c1ccc(Cl)cc1, the Potency [1] was 19 µM (active), the Potency [2] was “inactive” and the Potency [3] was 16.9 µM (active). For the same compound, the Potency [4] was 26.8 µM (active), the Potency [5] was 21.3 µM (active) and the Potency [6] was 23.9 µM (active). For the same compound, the Potency [7] was 21.3 µM (active), the Potency [8] was 21.3 µM (active) and the Potency [9] was 26.8 µM (active).
With CC(C)(C)NSc1nc2ccccc2s1 the Potency [1] was “inactive”, the Potency [2] was “inactive” and the max response [3] was 8.62%. The Potency [4] was “inactive”, the Potency [5] was “inactive” and the Potency [6] was “inactive”. The Potency [7] was “inactive”, the Potency [8] was “inactive” and the Potency [10] was “inactive”. The Potency [9] was “inactive”.
With c1ccc(SSc2ccccc2)cc1 the Potency [1] was “inactive”, the Potency [2] was “inactive” and the max response [3] was -15.4%. The Potency [4] was “inactive”, the Potency [5] was “inactive” and the Potency [6] was “inactive”. For the same compound, the Potency [7] was “inactive”, the Potency [8] was “inactive” and the Potency [9] was “inactive”.
In the case of COc1cc2nc(N3CCN(C(=O)c4ccco4)CC3)nc(N)c2cc1OC, the activity change, negative = cytotoxicity [1] is reported as -20% [at 15.8 µM], the viability change, negative = cytotoxic [2] is reported as -0.626% [at 15.8 µM] and the max response [3] is reported as -18.8%. The activity change [4] was 21% [at 15.8 µM, active compounds read high], the cytotoxicity increase [5] was 29.2% [at 15.8 µM] and the Potency [7] was 7.37 µM (active). For the same compound, the Potency [8] was 10.4 µM (active), the activity change, negative = cytotoxicity [10] was 4.25% [at 15.8 µM] and the cytotoxicity increase [9] was 43.4% [at 15.8 µM].
For CCCCOC(=O)CC, the Potency [1] was “inactive”, the Potency [2] was “inactive” and the max response [3] was 2.07%. For the same compound, the Potency [4] was “inactive”, the Potency [6] was “inactive” and the Potency [10] was “inactive”. For the same compound, the Potency [9] was “inactive”.
With CC1(C)[C@@H](O)CC[C@]2(C)[C@H]3C(=O)C=C4[C@@H]5C[C@@](C)(C(=O)O)CC[C@]5(C)CC[C@@]4(C)[C@]3(C)CC[C@@H]12 the Potency [1] was “inactive”, the Potency [2] was “inactive” and the max response [3] was 13.7%. The Potency [4] was “inactive”, the Potency [5] was “inactive” and the Potency [6] was “inactive”. The Potency [10] was “inactive” and the Potency [9] was “inactive”.
With OC1CCC(C2CCCCC2)CC1 (stereo unspecified) the Potency [1] was “inactive”, the Potency [2] was “inactive” and the max response [3] was -6.69%. The Potency [4] was “inactive”, the Potency [6] was “inactive” and the Potency [7] was 43.6 µM (active). The Potency [10] was “inactive” and the Potency [9] was “inactive”.
With CC(C)(C)CC(C)(C)c1ccc(Nc2ccc(C(C)(C)CC(C)(C)C)cc2)cc1 the activity change, negative = cytotoxicity [1] was -0.589% [at 6.97 µM], the viability change, negative = cytotoxic [2] was 4.91% [at 6.97 µM] and the activity change [4] was 4.29% [at 6.97 µM, active compounds read high]. The cytotoxicity increase [5] was -0.431% [at 6.97 µM], the activity change, negative = cytotoxic [6] was 0.186% [at 6.97 µM] and the cytotoxicity [7] was 4.45% [at 6.97 µM]. For the same compound, the cytotoxicity increase [8] was 2.12% [at 6.97 µM], the activity change, negative = cytotoxicity [10] was -8.12% [at 6.97 µM] and the cytotoxicity increase [9] was 0.962% [at 6.97 µM].
For [Cu+], the Potency [1] was “inactive”, the Potency [2] was “inactive” and the Potency [4] was “inactive”. The Potency [5] was “inactive”, the Potency [6] was 49 µM (active) and the Potency [7] was “inactive”. For the same compound, the Potency [8] was “inactive”, the Potency [10] was “inactive” and the Potency [9] was “inactive”.
With Cc1cc(C(C#N)c2ccc(Cl)cc2)c(Cl)cc1NC(=O)c1cc(I)cc(I)c1O (stereo unspecified) the Potency [1] was “inactive”, the Potency [2] was “inactive” and the Potency [4] was “inactive”. The Potency [5] was “inactive”, the Potency [6] was “inactive” and the Potency [7] was “inactive”. For the same compound, the Potency [8] was “inactive”, the Potency [10] was “inactive” and the Potency [9] was “inactive”.
In the case of C=C(C)C(=O)OCCCCCCCCCC, the Potency [1] is reported as “inactive”, the Potency [2] is reported as “inactive” and the max response [3] is reported as 14.3%. The Potency [5] was “inactive”, the Potency [6] was “inactive” and the Potency [7] was “inactive”. The Potency [8] was “inactive” and the Potency [10] was “inactive”.
In the case of CCOC(=O)NNc1ccc(N(CC)CC(C)O)nn1 (stereo unspecified), the Potency [1] is reported as “inactive”, the Potency [2] is reported as “inactive” and the Potency [4] is reported as “inactive”. For the same compound, the Potency [5] was “inactive”, the Potency [6] was “inactive” and the Potency [7] was “inactive”. For the same compound, the Potency [8] was “inactive”, the Potency [10] was “inactive” and the Potency [9] was “inactive”.
